Assay results from PubChem BioAssay AID693 (University of Pittsburgh Molecular Library Screening Center, 2007).
About 130 (0.13%) of roughly 97,000 compounds were called active. For the sample, actives were picked, then their nearest neighbours and some compounds at random. Values without a mark were called inactive. Cut-off read from the data, not from the text of the source: active = inhibition above about 34% (passing the limit was not always enough); inactive = the rest.

These compounds were tested against Serine/threonine-protein kinase PLK1 (Homo sapiens) (UniProt P53350) (assay: blockers of phosphopeptide binding to Plk1 PBD – biochemical, fluorescence polarization, primary screen (AID 693)). Conditions: active compounds read high,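 tested at about 20 µM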.
Chain of Serine/threonine-protein kinase PLK1 (Homo sapiens) (P53350 whole entry, looked up): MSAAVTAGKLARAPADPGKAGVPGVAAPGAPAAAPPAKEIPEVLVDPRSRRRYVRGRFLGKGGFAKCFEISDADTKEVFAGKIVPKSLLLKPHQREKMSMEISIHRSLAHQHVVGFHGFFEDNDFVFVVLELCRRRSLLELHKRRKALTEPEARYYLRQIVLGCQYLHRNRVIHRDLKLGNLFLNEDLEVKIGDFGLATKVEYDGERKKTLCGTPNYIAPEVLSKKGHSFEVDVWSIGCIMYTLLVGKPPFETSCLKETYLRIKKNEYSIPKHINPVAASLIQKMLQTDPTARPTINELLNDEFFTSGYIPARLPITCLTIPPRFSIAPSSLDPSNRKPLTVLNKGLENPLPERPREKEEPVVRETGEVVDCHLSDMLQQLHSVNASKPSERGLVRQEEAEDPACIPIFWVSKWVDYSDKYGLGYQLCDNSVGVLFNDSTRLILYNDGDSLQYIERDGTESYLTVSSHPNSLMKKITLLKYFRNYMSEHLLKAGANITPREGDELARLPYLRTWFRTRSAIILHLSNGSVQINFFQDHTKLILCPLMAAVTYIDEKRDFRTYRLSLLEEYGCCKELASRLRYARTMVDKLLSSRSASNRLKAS

Q: `CC(C)OC(=O)c1c(NC(=O)c2ccco2)sc2c1CCCC2` was tested. Which inhibition did it give?
A: -34.8%

Q: `COc1ccc(S(=O)(=O)Nc2ccc3oc(C)c(C(C)=O)c3c2)cc1` was tested. Which inhibition did it give?
A: -17.3%

Q: With `O=C(Cn1cc(-c2nnnn2-c2ccc(Cl)cc2)c(=O)c2ccccc21)c1ccccc1` as the compound, how does the inhibition read?
A: 6.2%

Q: Which inhibition does the source give for `COc1ccccc1OCc1nc2ccccc2s1` here?
A: 7.18%

Q: With `COc1cc(C(=O)OC(C)C(=O)NCC2CCCCC2)cc(NC(=O)c2ccco2)c1OC` (centres undefined) as the compound, how does the inhibition read?
A: 2.04%

Q: `O=c1c2c(nc3nc[nH]n13)CCC2` was tested. Which inhibition did it give?
A: 7.34%

Q: With `COc1ccc(NS(=O)(=O)c2ccc(NC(=S)NC(=O)CC(C)C)cc2)cc1` as the compound, how does the inhibition read?
A: 3.41%

Q: How did the inhibition turn out when `Cn1cnc([N+](=O)[O-])c1Sc1ccccc1` was run?
A: -10.6%

Q: For `CCCn1nnnc1NC(=O)COc1ccc(Cl)cc1C`, which inhibition is on record?
A: 12.8%

Q: With `CCOC(=O)c1c(-c2ccccc2)csc1NC(=S)NC(=O)c1ccccc1` as the compound, how does the inhibition read?
A: 12%

Q: Which inhibition does the source give for `COc1ccc2c(Cl)c(C(=O)NCc3ccco3)sc2c1` here?
A: -10.8%

Q: How did the inhibition turn out when `CC1(C)CC(=O)C=C(NCCCNC2CCCCC2)C1` was run?
A: -8.28%

Q: `CCN(CC)CCN1C(=O)C(=O)/C(=C(/O)c2cnn(-c3ccccc3)c2C)C1c1cccs1` (centres undefined) was tested. Which inhibition did it give?
A: -7.79%

Q: With `Cc1ccc(Cl)cc1NC(=O)COC(=O)C1CCCCC1` as the compound, how does the inhibition read?
A: -19.8%

Q: Which inhibition does the source give for `C/C(=N\NC(=O)Cc1ccc(Cl)cc1)c1ccccn1` here?
A: 4.4%

Q: Which inhibition does the source give for `O=C(OCc1cn(-c2ccc(Cl)c(Cl)c2)nn1)c1ccccc1Cl` here?
A: 1.36%

Q: `CC(=O)NS(=O)(=O)c1ccc(NC(=O)/C=C/c2ccccc2Cl)cc1` was tested. Which inhibition did it give?
A: 18.9%

Q: `Cc1ccc2[nH]c(=O)c(CN(CCCN(C)C)C(=O)Nc3cccc(Cl)c3)cc2c1` was tested. Which inhibition did it give?
A: 3.64%

Q: For `Cc1ccc(-n2nc(N)c3c(=O)oc(N(C)C)nc32)cc1`, which inhibition is on record?
A: 13.8%

Q: With `CC1CCN(C(=O)c2cc3nc(C4CC4)cc(C(F)(F)F)n3n2)CC1` as the compound, how does the inhibition read?
A: -4.74%

Q: `CCOC(=O)c1cc(C#N)c(N2CCCCC2)nc1-c1ccccc1` was tested. Which inhibition did it give?
A: 20%

Q: For `O=C(Nc1ccc2sc3ccccc3c(=O)c2c1)c1ccccc1Cl`, which inhibition is on record?
A: 6.33%

Q: With `COc1ccc(-c2oc(/N=C/N3CCCC3)c(C#N)c2-c2ccc(OC)cc2)cc1` as the compound, how does the inhibition read?
A: -15.2%

Q: With `CC(C)(C)NS(=O)(=O)CC12CCC(CC1=O)C2(C)C` (centres undefined) as the compound, how does the inhibition read?
A: -2.53%

Q: Which inhibition does the source give for `Brc1ccc(/C=N/N2CCN(C3c4ccccc4-c4ccccc43)CC2)s1` here?
A: -17.6%

Q: Which inhibition does the source give for `O=C(COc1ccc(Cl)cc1)NCCC1=CCCCC1` here?
A: 14.2%

Q: How did the inhibition turn out when `Clc1ccc(-c2cc(COc3ccccc3)no2)cc1Cl` was run?
A: -15.4%

Q: `COc1cc(C(=O)N2CCN(C/C=C/c3ccccc3)CC2)cc(OC)c1C` was tested. Which inhibition did it give?
A: -11.1%

Q: For `O=C(Nc1cc2c3c(c1)C1CCCC1CN3CC1CCCC21)c1ccc([N+](=O)[O-])cc1` (centres undefined), which inhibition is on record?
A: -24.1%

Q: For `CC(C)(C)NS(=O)(=O)c1ccc(NC(=O)NC2CCCCC2)cc1`, which inhibition is on record?
A: -21.3%

Q: Which inhibition does the source give for `CCS(=O)(=O)Nc1ccc(C2=NN(S(=O)(=O)c3ccc(F)cc3)C(c3ccco3)C2)cc1` (centres undefined) here?
A: 11%

Q: `O=C(CCc1ccc(S(=O)(=O)NC2CCCCC2)cc1)NCc1ccccc1` was tested. Which inhibition did it give?
A: 10.4%

Q: With `COc1ccc(Nc2oc(-c3ccccc3Cl)nc2C#N)cc1` as the compound, how does the inhibition read?
A: 42.4% (active)

Q: With `COc1cccc(N2CCN(C(=O)Nc3ccc4c(c3)NC(=O)CO4)CC2)c1` as the compound, how does the inhibition read?
A: 16.5%

Q: How did the inhibition turn out when `O=C1CCN(C(=O)Nc2ccccc2)N1` was run?
A: 11.2%

Q: How did the inhibition turn out when `Cc1nn(CCOc2ccccc2)c(=O)n1-c1ccccc1F` was run?
A: 8.4%

Q: For `CCOc1ccc(CN2CCCN(C)CC2)cc1`, which inhibition is on record?
A: -6.01%

Q: How did the inhibition turn out when `O=C(CCN1CCc2ccccc2C(O)(c2ccccc2)C1)c1ccc2c(c1)OCCO2` (centres undefined) was run?
A: 16.3%

Q: How did the inhibition turn out when `COc1cc(/C=N\NC(=O)CNC(=O)c2cccc([N+](=O)[O-])c2)ccc1O` was run?
A: -17.4%

Q: With `Cn1c(Cn2nnc3ccccc32)nnc1SCC(=O)c1ccccc1F` as the compound, how does the inhibition read?
A: -16.2%

Q: Which inhibition does the source give for `CC1CC(C)CN(S(=O)(=O)c2cccc(C(=O)N3C(=O)c4cccc(N)c4C3=O)c2)C1` (centres undefined) here?
A: 24.3%

Q: `O=[N+]([O-])c1cccc(-c2nnc3c4ccccc4c4ccccc4n23)c1` was tested. Which inhibition did it give?
A: -7.67%

Q: Which inhibition does the source give for `N#CCSc1nc2ccc(N3CCOCC3)cc2c(=O)n1CCc1ccccc1` here?
A: -3.34%

Q: With `COc1ccccc1-c1n[nH]c2c1[C@H](C)CC[C@H]2C(C)C` as the compound, how does the inhibition read?
A: -16.8%

Q: With `COC(=O)c1sccc1NC(=O)CCC1CCCC1` as the compound, how does the inhibition read?
A: -8.56%

Q: `O=C(CCc1ccccc1)NCc1cccnc1` was tested. Which inhibition did it give?
A: 22.9%

Q: Which inhibition does the source give for `CC1CCC(N2CC(=O)N(Cc3ccc4c(c3)OCO4)C(c3ccc(F)cc3)C2=O)CC1` (centres undefined) here?
A: -19%

Q: How did the inhibition turn out when `COC(=O)c1ccccc1NC(=O)Cc1ccccc1OC` was run?
A: 12.5%

Q: Which inhibition does the source give for `Cc1noc(/C=C/c2ccco2)c1S(=O)(=O)N1CCC(C(=O)N2CCc3ccccc32)CC1` here?
A: -18.1%
